Values joined by “and” are separate entries in the source; they are usually repeats but may differ in a detail not shown here. Equal entries are not always repeated. Among all 5,500 compounds or so, about 2,000 (36%) were called active. Inconclusive results (about 18%) are left out. No stated cut-off is given here; in the data, active means normalized growth mostly below about 0.91 (no sharp cut-off); inconclusive means no clear call, values can overlap the other calls; inactive means mostly above about 0.92. This is one part of the list.
Experiment: chemical genetic growth profiling, strain panel (AID 1159580);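 further: tested at 20 µM; growth read once vehicle control cultures reached saturation at 30 °C; 1 = growth at the plate median or of vehicle wells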
Settings: S. cerevisiae deletion strains, growth OD

Measured: normalized growth

OCc1ccccc1O[C@@H]1O[C@H](CO)[C@@H](O)[C@H](O)[C@H]1O
inactive: locus YAL013W, strain DEP1, stronger effect = lower value 0.994 | locus YAL021C, strain ccr4, stronger effect = lower value 0.98 | locus YAL026C, strain drs2, stronger effect = lower value 0.99 | locus YAL030W, strain snc1, stronger effect = lower value 0.964 | locus YBL061C, strain skt5, stronger effect = lower value 0.983 | locus YBR009C, strain hhf1, stronger effect = lower value 0.977 | locus YBR021W, strain FUR4, stronger effect = lower value 1.04 | locus YBR023C, strain chs3, stronger effect = lower value 0.99 | locus YBR171W, strain sec66, stronger effect = lower value 0.98 | locus YBR229C, strain ROT2, stronger effect = lower value 0.95 | locus YBR231C, strain swc5, stronger effect = lower value 0.983 | locus YBR279W, strain paf1, stronger effect = lower value 0.983 | locus YCL011C, strain gbp2, stronger effect = lower value 0.98 | locus YCL016C, strain dcc1, stronger effect = lower value 0.991 | locus YCL029C, strain bik1, stronger effect = lower value 0.994 | locus YCL069W, strain vba3, stronger effect = lower value 1 | locus YCR088W, strain abp1, stronger effect = lower value 0.98 | locus YDL005C, strain med2, stronger effect = lower value 0.989 | locus YDL035C, strain GPR1, stronger effect = lower value 1 | locus YDL040C, strain nat1, stronger effect = lower value 0.994 | locus YDL074C, strain BRE1, stronger effect = lower value 0.966 | locus YDL101C, strain DUN1, stronger effect = lower value 0.976 | locus YDL134C, strain PPH21, stronger effect = lower value 0.987 | locus YDL185W, strain tfp1, stronger effect = lower value 0.983 | locus YDL192W, strain arf1, stronger effect = lower value 0.994 | locus YDR001C, strain nth1, stronger effect = lower value 0.984 | locus YDR069C, strain doa4, stronger effect = lower value 0.987 | locus YDR101C, strain arx1, stronger effect = lower value 0.946 | locus YDR137W, strain rgp1, stronger effect = lower value 1.02 | locus YDR150W, strain NUM1, stronger effect = lower value 0.98 | locus YDR159W, strain sac3, stronger effect = lower value 0.944 | locus YDR162C, strain NBP2, stronger effect = lower value 0.997 | locus YDR195W, strain ref2 0.962 | locus YDR297W, strain sur2, stronger effect = lower value 1 | locus YDR318W, strain mcm21, stronger effect = lower value 0.999 | locus YDR334W, strain swr1, stronger effect = lower value 0.925 | locus YDR335W, strain msn5, stronger effect = lower value 0.989 | locus YDR388W, stronger effect = lower value 0.996 | locus YDR392W, strain spt3, stronger effect = lower value 0.984 | locus YDR502C, strain sam2, stronger effect = lower value 0.987 | locus YEL003W, strain gim4, stronger effect = lower value 0.984 | locus YEL037C, strain rad23, stronger effect = lower value 0.984 | locus YEL061C, strain CIN8 (second series), stronger effect = lower value 0.972 | locus YEL061C, strain CIN8, stronger effect = lower value 0.978 | locus YER015W, strain faa2, stronger effect = lower value 0.998 | locus YER016W, strain bim1, stronger effect = lower value 0.992 | locus YER110C, stronger effect = lower value 0.994 | locus YER111C, strain swi4, stronger effect = lower value 1.01 | locus YER155C, strain BEM2 (second series), stronger effect = lower value 0.998 | locus YER155C, strain BEM2, stronger effect = lower value 0.996 | locus YER167W, strain BCK2, stronger effect = lower value 0.99 | locus YFR010W, strain ubp6, stronger effect = lower value 0.998 | locus YGL078C, strain dbp3, stronger effect = lower value 0.988 | locus YGL086W, strain mad1, stronger effect = lower value 0.97 | locus YGL167C, strain pmr1, stronger effect = lower value 1 | locus YGL173C, strain kem1, stronger effect = lower value 0.995 | locus YGL227W, strain vid30, stronger effect = lower value 0.965 | locus YGL240W, strain doc1, stronger effect = lower value 0.996 | locus YGL248W, strain PDE1, stronger effect = lower value 0.979 | locus YGL253W, strain hxk2, stronger effect = lower value 0.987 | locus YGR078C, strain PAC10, stronger effect = lower value 0.97 | locus YGR135W, strain pre9, stronger effect = lower value 1.07 | locus YGR229C, strain SMI1, stronger effect = lower value 1.01 | locus YGR252W, strain gcn5, stronger effect = lower value 1.08 | locus YHR013C, strain ard1, stronger effect = lower value 1.04 | locus YHR027C, strain rpn1, stronger effect = lower value 0.959 | locus YHR030C, strain SLT2, stronger effect = lower value 0.992 and 0.993 | locus YHR079C, strain IRE1 (second series), stronger effect = lower value 0.983 | locus YHR079C, strain IRE1, stronger effect = lower value 1.03 | locus YHR094C, strain hxt1, stronger effect = lower value 1 | locus YHR129C, strain ARP1, stronger effect = lower value 0.991 | locus YHR142W, strain chs7, stronger effect = lower value 0.984 | locus YHR200W, strain rpn10, stronger effect = lower value 0.987 | locus YIL066C, strain RNR3, stronger effect = lower value 0.967 | locus YIL073C, strain SPO22, stronger effect = lower value 1.02 | locus YIL125W, strain kgd1, stronger effect = lower value 0.989 | locus YIR030C, strain dcg1, stronger effect = lower value 0.997 | locus YJL092W, strain hpr5, stronger effect = lower value 0.997 | locus YJL095W, strain BCK1 (second series), stronger effect = lower value 0.987 | locus YJL095W, strain BCK1, stronger effect = lower value 0.978 and 1.01 | locus YJL115W, strain asf1, stronger effect = lower value 0.992 | locus YJL129C, strain trk1, stronger effect = lower value 0.967 | locus YJL134W, strain LCB3, stronger effect = lower value 0.991 | locus YJL154C, strain vps35, stronger effect = lower value 0.991 | locus YJL164C, strain tpk1, stronger effect = lower value 0.993 | locus YJL166W, strain qcr8, stronger effect = lower value 1.01 | locus YJL168C, strain set2, stronger effect = lower value 0.986 | locus YJL187C, strain SWE1 (second series), stronger effect = lower value 0.952 | locus YJL187C, strain SWE1, stronger effect = lower value 0.997 | locus YJR043C, strain POL32, stronger effect = lower value 0.994

— PubChem BioAssay AID1159580 (chemical genetic matrix, 2015)
